Reference: PubChem BioAssay (NCI)
This is part of a sample that, as a whole, favours compounds with a hit. Of some 83,000 tested, about 20% had one in any assay.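 Compound tested at a single concentration for 48 hours in 96-well plates; a percent growth value below 10 was scored as active.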 The source made the active and inactive calls.

Legend:
Assay in all cases: NCI-60 one-dose screen, 48 h (100 = growth as untreated, 0 = no growth, -100 = all killed)
SK-MEL-2 melanoma = conditions: 10 µM
EKVX NSCLC = conditions: 10 µM
SN12C renal = conditions: 10 µM
TK-10 renal = conditions: 10 µM unless noted
ACHN renal = conditions: 10 µM
CAKI-1 renal = conditions: 10 µM
A498 renal = conditions: 10 µM
MOLT-4 leukemia = conditions: 10 µM
SR leukemia = conditions: 10 µM
RPMI-8226 leukemia = conditions: 10 µM
OVCAR-8 ovarian = conditions: 10 µM
OVCAR-5 ovarian = conditions: 10 µM
OVCAR-4 ovarian = conditions: 10 µM
SK-OV-3 ovarian = conditions: 10 µM
IGROV1 ovarian = conditions: 10 µM
OVCAR-3 ovarian = conditions: 10 µM
HS 578T breast = conditions: 10 µM
NCI/ADR-RES ovarian = conditions: 10 µM
CCRF-CEM leukemia = conditions: 10 µM
UO-31 renal = conditions: 10 µM

Measured: growth

N#CSc1cc(S(N)(=O)=O)ccc1N
inactive: SK-MEL-2 melanoma 104% | EKVX NSCLC 115% | SN12C renal 101% | TK-10 renal 106% | ACHN renal 112% | CAKI-1 renal 124% | A498 renal 118% | MOLT-4 leukemia 84.5% | SR leukemia 116% | RPMI-8226 leukemia 109% | OVCAR-8 ovarian 102% | OVCAR-5 ovarian 107% | OVCAR-4 ovarian 108% | SK-OV-3 ovarian 108% | IGROV1 ovarian 106% | OVCAR-3 ovarian 113% | HS 578T breast 115% | NCI/ADR-RES ovarian 108%

Cc1cc2nc(CC(=O)c3ccccc3)c(=O)[nH]c2cc1C
inactive: SK-MEL-2 melanoma 102% | EKVX NSCLC 55.5% | SN12C renal 93.8% | TK-10 renal 149% | ACHN renal 93.8% | CAKI-1 renal 76.2% | A498 renal 127% | CCRF-CEM leukemia 88.5% | MOLT-4 leukemia 89% | RPMI-8226 leukemia 103% | OVCAR-8 ovarian 94.7% | OVCAR-5 ovarian 116% | OVCAR-4 ovarian 102% | SK-OV-3 ovarian 102% | IGROV1 ovarian 91.9% | OVCAR-3 ovarian 109% | HS 578T breast 73.8% | NCI/ADR-RES ovarian 94.6%

CSc1[nH]c(=O)ncc1F
inactive: SK-MEL-2 melanoma 117% | EKVX NSCLC 101% | SN12C renal 101% | TK-10 renal 109% | ACHN renal 95% | CAKI-1 renal 91.5% | A498 renal 101% | CCRF-CEM leukemia 91.2% | MOLT-4 leukemia 117% | RPMI-8226 leukemia 106% | OVCAR-4 ovarian 102% | SK-OV-3 ovarian 119% | IGROV1 ovarian 110% | OVCAR-3 ovarian 107% | HS 578T breast 103% | NCI/ADR-RES ovarian 99.3%

Cc1ccc(C)n1-c1ccsc1C(=O)NNC(=O)C(Cl)Cl
inactive: SK-MEL-2 melanoma 106% | EKVX NSCLC 92.5% | SN12C renal 98.6% | TK-10 renal 112% | ACHN renal 104% | CAKI-1 renal 93.3% | A498 renal 101% | CCRF-CEM leukemia 85.3% | MOLT-4 leukemia 118% | RPMI-8226 leukemia 107% | OVCAR-8 ovarian 106% | OVCAR-5 ovarian 112% | SK-OV-3 ovarian 95.7% | IGROV1 ovarian 108% | OVCAR-3 ovarian 107% | HS 578T breast 100% | NCI/ADR-RES ovarian 102%

COc1ccc2c(c1)CCc1c-2n[nH]c1-c1[nH]nc2c1CCc1cc(OC)ccc1-2
inactive: SK-MEL-2 melanoma 61.7% | EKVX NSCLC 59.8% | SN12C renal 91.6% | TK-10 renal 109% | ACHN renal 57.8% | CAKI-1 renal 53.2% | A498 renal 109% | CCRF-CEM leukemia 41.8% | MOLT-4 leukemia 50.4% | RPMI-8226 leukemia 61.2% | OVCAR-8 ovarian 84.7% | OVCAR-5 ovarian 89.6% | SK-OV-3 ovarian 77% | IGROV1 ovarian 62.4% | OVCAR-3 ovarian 41.3% | HS 578T breast 48.7% | NCI/ADR-RES ovarian 33.9%

CCCCNC(=O)C(=O)NCCCC
inactive: SK-MEL-2 melanoma 123% | EKVX NSCLC 95.5% | SN12C renal 98.8% | TK-10 renal 96.4% | ACHN renal 110% | CAKI-1 renal 91.8% | A498 renal 114% | CCRF-CEM leukemia 101% | MOLT-4 leukemia 129% | RPMI-8226 leukemia 106% | OVCAR-8 ovarian 105% | OVCAR-5 ovarian 113% | SK-OV-3 ovarian 123% | IGROV1 ovarian 113% | OVCAR-3 ovarian 108% | HS 578T breast 96.6% | NCI/ADR-RES ovarian 104%

CN(C)CCN(C)CC(C)(C)C(=O)/C=C/c1ccc(Cl)cc1
active: SK-MEL-2 melanoma -25.6% | EKVX NSCLC -19.1% | SN12C renal 2.97% | TK-10 renal 0.991% | ACHN renal -27.3% | CAKI-1 renal 8.74% | CCRF-CEM leukemia -9.31% | MOLT-4 leukemia -14.7% | RPMI-8226 leukemia -24.1% | OVCAR-8 ovarian -35.4% | OVCAR-5 ovarian 3.63% | OVCAR-4 ovarian 7.86% | SK-OV-3 ovarian 5.56% | HS 578T breast -4.14% | NCI/ADR-RES ovarian -36.1%
inactive: A498 renal 10.4% | IGROV1 ovarian 15.6% | OVCAR-3 ovarian 10.4%

O=C1NC(=O)C2C(=O)NC(=O)C1C21CCc2ccccc21 (configuration not stated)
inactive: SK-MEL-2 melanoma 118% | EKVX NSCLC 90.1% | SN12C renal 100% | TK-10 renal 145% | ACHN renal 95.6% | CAKI-1 renal 77.7% | A498 renal 137% | CCRF-CEM leukemia 78.6% | MOLT-4 leukemia 111% | RPMI-8226 leukemia 115% | OVCAR-5 ovarian 110% | SK-OV-3 ovarian 116% | IGROV1 ovarian 109% | OVCAR-3 ovarian 115% | HS 578T breast 89% | NCI/ADR-RES ovarian 100%

CNC(=S)NC(C)(C)C
inactive: SK-MEL-2 melanoma 122% | EKVX NSCLC 96.2% | SN12C renal 102% | TK-10 renal 96.8% | ACHN renal 108% | CAKI-1 renal 92.6% | A498 renal 112% | CCRF-CEM leukemia 88.6% | MOLT-4 leukemia 106% | RPMI-8226 leukemia 93.2% | OVCAR-8 ovarian 99.8% | OVCAR-4 ovarian 113% | SK-OV-3 ovarian 105% | IGROV1 ovarian 105% | OVCAR-3 ovarian 124% | NCI/ADR-RES ovarian 105%

COC(=O)C(C)Oc1ccc(OC#N)cc1 (configuration not stated)
inactive: SK-MEL-2 melanoma 110% | EKVX NSCLC 99.8% | SN12C renal 91.8% | TK-10 renal 107% | ACHN renal 101% | CAKI-1 renal 86.5% | A498 renal 107% | CCRF-CEM leukemia 102% | MOLT-4 leukemia 73.7% | RPMI-8226 leukemia 103% | OVCAR-5 ovarian 94.5% | OVCAR-4 ovarian 95.8% | SK-OV-3 ovarian 103% | IGROV1 ovarian 105% | OVCAR-3 ovarian 105% | HS 578T breast 90.1% | NCI/ADR-RES ovarian 99.9%

CCNCCCCNCCCCNCCCCNCCCCNCC
inactive: SK-MEL-2 melanoma 97.1% | EKVX NSCLC 76.2% | SN12C renal 115% | TK-10 renal 63.6% | ACHN renal 80.4% | CAKI-1 renal 77.7% | A498 renal 129% | CCRF-CEM leukemia 128% | MOLT-4 leukemia 151% | RPMI-8226 leukemia 82.4% | OVCAR-5 ovarian 108% | SK-OV-3 ovarian 118% | OVCAR-3 ovarian 93.4% | HS 578T breast 76.2% | NCI/ADR-RES ovarian 122%

COc1ccc(C2OC(N)=C(O)C2=O)cc1OC (configuration not stated)
inactive: SK-MEL-2 melanoma 117% | EKVX NSCLC 94.3% | SN12C renal 96.1% | TK-10 renal 104% | ACHN renal 96.9% | CAKI-1 renal 92.7% | A498 renal 109% | CCRF-CEM leukemia 98.2% | MOLT-4 leukemia 109% | RPMI-8226 leukemia 104% | OVCAR-8 ovarian 105% | OVCAR-5 ovarian 96.7% | OVCAR-4 ovarian 103% | SK-OV-3 ovarian 99.5% | IGROV1 ovarian 106% | OVCAR-3 ovarian 114% | HS 578T breast 70.1% | NCI/ADR-RES ovarian 103%

CCS(=O)(=O)CCCl
inactive: SK-MEL-2 melanoma 102% | EKVX NSCLC 89.6% | SN12C renal 97.8% | TK-10 renal 96.5% | ACHN renal 97.3% | CAKI-1 renal 101% | A498 renal 129% | CCRF-CEM leukemia 63.6% | MOLT-4 leukemia 89.5% | RPMI-8226 leukemia 101% | OVCAR-5 ovarian 105% | OVCAR-4 ovarian 101% | SK-OV-3 ovarian 104% | IGROV1 ovarian 107% | OVCAR-3 ovarian 116% | HS 578T breast 96.4% | NCI/ADR-RES ovarian 105%

O=[N+]([O-])c1ccc(-c2noc(-c3cccs3)n2)cc1
inactive: SK-MEL-2 melanoma 106% | EKVX NSCLC 66.1% | SN12C renal 83.5% | TK-10 renal 101% | ACHN renal 60.2% | CAKI-1 renal 77.8% | A498 renal 88.6% | CCRF-CEM leukemia 93.6% | MOLT-4 leukemia 81.5% | RPMI-8226 leukemia 96.5% | OVCAR-8 ovarian 86.6% | OVCAR-5 ovarian 98.5% | OVCAR-4 ovarian 71.6% | SK-OV-3 ovarian 95.2% | IGROV1 ovarian 96% | OVCAR-3 ovarian 106% | HS 578T breast 60.3% | NCI/ADR-RES ovarian 82.4%

CCc1nc(N)nc(N)c1-c1ccc(Cl)cc1
inactive: SK-MEL-2 melanoma 105% | EKVX NSCLC 74.9% | SN12C renal 64.7% | TK-10 renal 104% | ACHN renal 40.9% | CAKI-1 renal 91.4% | A498 renal 87.7% | CCRF-CEM leukemia 68.4% | SR leukemia 57.3% | RPMI-8226 leukemia 102% | OVCAR-8 ovarian 47.7% | OVCAR-4 ovarian 78.4% | SK-OV-3 ovarian 84% | OVCAR-3 ovarian 116% | HS 578T breast 103% | NCI/ADR-RES ovarian 56.4%

COc1ccc(-c2cc3c(nn2)-c2ccccc2C3=O)cc1
inactive: SK-MEL-2 melanoma 65.5% | SN12C renal 72.7% | UO-31 renal 89.7% | TK-10 renal 32.1% | ACHN renal 73.5% | CAKI-1 renal 28.9% | A498 renal 102% | CCRF-CEM leukemia 28.6% | MOLT-4 leukemia 57.1% | RPMI-8226 leukemia 27.2% | OVCAR-5 ovarian 83.7% | SK-OV-3 ovarian 102% | IGROV1 ovarian 61.6% | HS 578T breast 103% | NCI/ADR-RES ovarian 60.9%
active: SR leukemia -21.8% | OVCAR-8 ovarian -9.96% | OVCAR-4 ovarian -26.1% | OVCAR-3 ovarian -49.3%

CC(=O)/C(Cc1ccccc1)=N/O
inactive: SK-MEL-2 melanoma 99.7% | EKVX NSCLC 92.4% | SN12C renal 105% | ACHN renal 98.6% | CAKI-1 renal 100% | A498 renal 75.6% | CCRF-CEM leukemia 99% | MOLT-4 leukemia 85% | SR leukemia 81.8% | RPMI-8226 leukemia 97.5% | OVCAR-8 ovarian 96.1% | OVCAR-4 ovarian 92% | SK-OV-3 ovarian 89.3% | IGROV1 ovarian 112% | OVCAR-3 ovarian 106% | NCI/ADR-RES ovarian 99.9%

CCOC(=O)c1ccc(NC(=S)P(=O)(c2ccccc2)c2ccccc2)cc1
inactive: SK-MEL-2 melanoma 119% | SN12C renal 103% | UO-31 renal 92.9% | TK-10 renal 123% | ACHN renal 102% | CAKI-1 renal 86.3% | A498 renal 86.3% | CCRF-CEM leukemia 69.8% | MOLT-4 leukemia 52.6% | SR leukemia 69.3% | RPMI-8226 leukemia 64.4% | OVCAR-8 ovarian 107% | OVCAR-5 ovarian 105% | OVCAR-4 ovarian 99.6% | SK-OV-3 ovarian 107% | IGROV1 ovarian 110% | OVCAR-3 ovarian 92.2% | HS 578T breast 96.4% | NCI/ADR-RES ovarian 101%

O=[N+]([O-])c1ccc(/C=C/C=C/c2ccccc2)c(Cl)c1
inactive: SK-MEL-2 melanoma 94.3% | SN12C renal 98.3% | UO-31 renal 92.8% | TK-10 renal 121% | ACHN renal 100% | CAKI-1 renal 95% | A498 renal 88.9% | CCRF-CEM leukemia 90.7% | MOLT-4 leukemia 86.4% | SR leukemia 95.2% | RPMI-8226 leukemia 87.6% | OVCAR-8 ovarian 98.8% | OVCAR-5 ovarian 102% | OVCAR-4 ovarian 82.5% | SK-OV-3 ovarian 98.8% | IGROV1 ovarian 88% | OVCAR-3 ovarian 105% | HS 578T breast 87.7% | NCI/ADR-RES ovarian 108%
